From PMC7862700, “An all-to-all approach to the identification of sequence-specific readers for epigenetic DNA modifications on cytosine”

Tests used:
Assay in all cases: DAPPL (digital affinity profiling via proximity ligation, sequencing); 10 mM Tris-HCl pH 7.5, 50 mM NaCl, 1 mM DTT, 4% glycerol, room temperature, 30 min; GST-TFs on glutathione beads, 16-mer random dsDNA library, 0.1% formaldehyde crosslink after washing; high values mean tight binding
FLI1 = biological target: T1, FLI1 (Homo sapiens, UniProt Q01543 1-452); details: protein: recombinant; tags: N-terminal GST; dsDNA, one strand shown
T1 sequence: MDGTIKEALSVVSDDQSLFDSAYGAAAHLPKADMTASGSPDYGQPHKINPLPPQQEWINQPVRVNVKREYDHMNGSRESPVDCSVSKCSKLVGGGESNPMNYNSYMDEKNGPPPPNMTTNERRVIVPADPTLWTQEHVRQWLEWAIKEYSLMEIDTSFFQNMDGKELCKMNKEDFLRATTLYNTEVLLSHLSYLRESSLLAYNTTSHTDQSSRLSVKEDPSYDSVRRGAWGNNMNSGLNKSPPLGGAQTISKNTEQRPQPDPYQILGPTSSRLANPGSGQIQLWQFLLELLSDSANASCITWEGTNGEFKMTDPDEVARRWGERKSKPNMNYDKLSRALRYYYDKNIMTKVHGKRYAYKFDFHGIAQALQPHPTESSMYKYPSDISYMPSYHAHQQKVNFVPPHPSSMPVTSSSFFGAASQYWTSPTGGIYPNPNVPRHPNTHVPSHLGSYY
Outline: (§1)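 Beads coated with glutathione captured GST-fused human transcription factors that had been expressed in yeast, and the factors were then given DNA barcodes and pooled with a tag-only sample. The pools were incubated with 200 nmole of a random double-stranded 16-mer DNA library in Tris/NaCl/DTT/glycerol buffer for 30 min at room temperature, washed, crosslinked with 0.1% formaldehyde and proximity-ligated with BsaI/T4 ligase at 37 °C for 1 h. PCR amplification and Illumina NextSeq500 sequencing came last. Binding signal is each hexamer's read frequency for a factor divided by its frequency for the tag-only sample.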

ELK1 = biological target: T2, ELK1 (Homo sapiens, UniProt P19419 1-428); details: protein: recombinant; tags: N-terminal GST; dsDNA, one strand shown
T2 sequence: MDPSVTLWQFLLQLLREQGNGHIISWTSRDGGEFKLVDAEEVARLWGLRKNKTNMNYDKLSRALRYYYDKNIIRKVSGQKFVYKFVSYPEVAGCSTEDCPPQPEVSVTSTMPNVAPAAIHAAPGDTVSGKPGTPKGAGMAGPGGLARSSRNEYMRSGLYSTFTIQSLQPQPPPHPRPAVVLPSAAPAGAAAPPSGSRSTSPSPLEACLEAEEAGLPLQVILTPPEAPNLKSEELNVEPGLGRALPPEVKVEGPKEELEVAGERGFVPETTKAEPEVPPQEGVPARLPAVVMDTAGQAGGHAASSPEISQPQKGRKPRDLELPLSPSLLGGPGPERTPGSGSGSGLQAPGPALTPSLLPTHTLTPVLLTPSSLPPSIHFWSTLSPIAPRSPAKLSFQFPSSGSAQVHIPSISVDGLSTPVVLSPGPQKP
Outline: as §1

GABPA = biological target: T3, GABPA (Homo sapiens, UniProt Q06546 1-454); details: protein: recombinant; tags: N-terminal GST; dsDNA, one strand shown
T3 sequence: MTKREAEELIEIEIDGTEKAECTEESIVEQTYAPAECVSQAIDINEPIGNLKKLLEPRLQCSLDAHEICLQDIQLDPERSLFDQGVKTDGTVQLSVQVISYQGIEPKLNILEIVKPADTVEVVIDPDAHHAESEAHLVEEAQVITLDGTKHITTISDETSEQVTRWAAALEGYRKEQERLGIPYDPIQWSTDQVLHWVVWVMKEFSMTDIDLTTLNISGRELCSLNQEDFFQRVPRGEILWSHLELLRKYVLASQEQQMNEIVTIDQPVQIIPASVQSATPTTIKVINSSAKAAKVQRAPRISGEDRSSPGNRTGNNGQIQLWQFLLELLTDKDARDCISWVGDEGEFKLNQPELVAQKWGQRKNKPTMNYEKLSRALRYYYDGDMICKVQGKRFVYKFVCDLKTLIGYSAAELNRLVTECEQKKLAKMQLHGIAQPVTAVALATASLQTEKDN
Outline: as §1

ERG = biological target: T4, ERG (Homo sapiens, UniProt P11308 1-479); details: protein: recombinant; tags: N-terminal GST; dsDNA, one strand shown
T4 sequence: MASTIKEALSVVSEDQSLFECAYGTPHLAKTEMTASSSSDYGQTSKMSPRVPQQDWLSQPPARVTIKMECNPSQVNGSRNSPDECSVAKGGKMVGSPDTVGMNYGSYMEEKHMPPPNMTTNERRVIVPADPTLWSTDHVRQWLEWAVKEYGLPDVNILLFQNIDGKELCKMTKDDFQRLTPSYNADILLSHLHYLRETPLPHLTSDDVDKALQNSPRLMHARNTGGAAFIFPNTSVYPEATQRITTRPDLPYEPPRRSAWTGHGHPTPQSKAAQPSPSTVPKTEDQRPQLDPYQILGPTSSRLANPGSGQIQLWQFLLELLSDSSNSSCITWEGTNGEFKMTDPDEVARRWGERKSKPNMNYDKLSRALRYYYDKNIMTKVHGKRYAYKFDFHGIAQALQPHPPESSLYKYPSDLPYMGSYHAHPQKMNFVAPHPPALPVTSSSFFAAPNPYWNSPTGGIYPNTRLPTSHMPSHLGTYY
Outline: as §1

ELF1 = ELF1 (Homo sapiens, UniProt P32519 1-619); details: protein: recombinant; tags: N-terminal GST; dsDNA, one strand shown
Outline: as §1

EHF = biological target: T5, EHF (Homo sapiens, UniProt Q9NZC4 1-300); details: protein: recombinant; tags: N-terminal GST; dsDNA, one strand shown
T5 sequence: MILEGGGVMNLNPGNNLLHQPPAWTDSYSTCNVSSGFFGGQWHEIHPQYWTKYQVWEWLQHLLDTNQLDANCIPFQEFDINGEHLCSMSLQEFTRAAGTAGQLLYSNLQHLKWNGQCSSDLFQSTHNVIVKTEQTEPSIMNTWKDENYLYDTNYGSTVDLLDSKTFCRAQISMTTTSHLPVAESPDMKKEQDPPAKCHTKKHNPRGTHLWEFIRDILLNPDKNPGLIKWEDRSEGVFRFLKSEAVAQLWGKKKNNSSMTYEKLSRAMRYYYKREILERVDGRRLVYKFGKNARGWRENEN
Outline: as §1

SPI1 = SPI1 (Homo sapiens, UniProt P17947 1-270); details: protein: recombinant; tags: N-terminal GST; dsDNA, one strand shown
Outline: as §1

SPIB = SPIB (Homo sapiens, UniProt Q01892 1-262); details: protein: recombinant; tags: N-terminal GST; dsDNA, one strand shown
Outline: as §1

ELK3 = biological target: T6, ELK3 (Homo sapiens, UniProt P41970 1-407); details: protein: recombinant; tags: N-terminal GST; dsDNA, one strand shown
T6 sequence: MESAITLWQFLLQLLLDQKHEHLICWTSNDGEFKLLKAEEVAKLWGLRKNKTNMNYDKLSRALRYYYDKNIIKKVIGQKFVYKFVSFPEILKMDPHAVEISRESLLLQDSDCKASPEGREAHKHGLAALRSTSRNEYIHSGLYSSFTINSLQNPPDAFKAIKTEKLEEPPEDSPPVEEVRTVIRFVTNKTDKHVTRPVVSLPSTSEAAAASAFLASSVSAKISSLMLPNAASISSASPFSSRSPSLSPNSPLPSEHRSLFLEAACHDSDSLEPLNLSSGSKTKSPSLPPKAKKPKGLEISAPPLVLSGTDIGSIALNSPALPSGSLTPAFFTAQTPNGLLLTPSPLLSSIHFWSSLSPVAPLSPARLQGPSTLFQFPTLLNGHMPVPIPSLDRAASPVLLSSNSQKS
Outline: as §1

FEV = biological target: T7, FEV (Homo sapiens, UniProt Q99581 1-238); details: protein: recombinant; tags: N-terminal GST; dsDNA, one strand shown
T7 sequence: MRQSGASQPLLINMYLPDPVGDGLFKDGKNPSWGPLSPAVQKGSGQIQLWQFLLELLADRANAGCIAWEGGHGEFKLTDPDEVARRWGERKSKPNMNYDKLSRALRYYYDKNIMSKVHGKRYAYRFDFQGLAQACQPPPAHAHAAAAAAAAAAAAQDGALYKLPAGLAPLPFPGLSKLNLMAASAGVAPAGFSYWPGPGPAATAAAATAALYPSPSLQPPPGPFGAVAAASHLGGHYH
Outline: as §1

ETV5 = ETV5 (Homo sapiens, UniProt P41161 1-510); details: protein: recombinant; tags: N-terminal GST; dsDNA, one strand shown
Outline: as §1

HSF1 = HSF1 (Homo sapiens, UniProt Q00613 1-529); details: protein: recombinant; tags: N-terminal GST; chain copies: 3; dsDNA, one strand shown
Outline: as §1

SPIC = biological target: T8, SPIC (Homo sapiens, UniProt Q8N5J4 1-248); details: protein: recombinant; tags: N-terminal GST; dsDNA, one strand shown
T8 sequence: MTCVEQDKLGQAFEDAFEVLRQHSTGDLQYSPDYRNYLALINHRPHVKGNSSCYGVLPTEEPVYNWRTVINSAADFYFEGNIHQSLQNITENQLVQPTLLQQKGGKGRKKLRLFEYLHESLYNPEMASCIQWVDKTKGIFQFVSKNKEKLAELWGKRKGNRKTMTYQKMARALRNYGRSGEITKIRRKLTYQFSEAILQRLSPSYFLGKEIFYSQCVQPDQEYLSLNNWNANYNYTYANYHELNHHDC
Outline: as §1

ELF4 = ELF4 (Homo sapiens, UniProt Q99607 1-663); details: protein: recombinant; tags: N-terminal GST; dsDNA, one strand shown
Outline: as §1

ELK4 = biological target: T9, ELK4 (Homo sapiens, UniProt P28324-2 1-405); details: protein: recombinant; tags: N-terminal GST; dsDNA, one strand shown
T9 sequence: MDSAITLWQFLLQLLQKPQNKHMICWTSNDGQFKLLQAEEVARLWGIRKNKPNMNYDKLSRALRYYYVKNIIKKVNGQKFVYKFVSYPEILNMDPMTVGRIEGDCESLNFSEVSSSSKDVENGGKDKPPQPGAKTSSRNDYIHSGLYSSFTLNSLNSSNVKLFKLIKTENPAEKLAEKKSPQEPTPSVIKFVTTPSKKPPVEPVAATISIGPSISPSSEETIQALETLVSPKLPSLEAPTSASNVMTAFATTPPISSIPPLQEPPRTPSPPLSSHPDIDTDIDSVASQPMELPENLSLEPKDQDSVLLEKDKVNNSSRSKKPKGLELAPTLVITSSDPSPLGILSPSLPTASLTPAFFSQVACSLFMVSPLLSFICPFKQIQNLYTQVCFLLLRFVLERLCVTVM
Outline: as §1

ETV2 = biological target: T10, ETV2 (Homo sapiens, UniProt O00321 1-342); details: protein: recombinant; tags: N-terminal GST; dsDNA, one strand shown
T10 sequence: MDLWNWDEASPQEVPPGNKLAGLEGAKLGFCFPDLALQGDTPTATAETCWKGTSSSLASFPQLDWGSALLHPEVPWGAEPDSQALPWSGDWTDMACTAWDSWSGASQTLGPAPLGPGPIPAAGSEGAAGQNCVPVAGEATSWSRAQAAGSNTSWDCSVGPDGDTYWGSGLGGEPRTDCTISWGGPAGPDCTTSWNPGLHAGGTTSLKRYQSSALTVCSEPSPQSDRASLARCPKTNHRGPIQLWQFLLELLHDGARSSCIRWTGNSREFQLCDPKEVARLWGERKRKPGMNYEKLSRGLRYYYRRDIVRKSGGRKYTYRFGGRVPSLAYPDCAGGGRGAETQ
Outline: as §1

ELF3 = biological target: T11, ELF3 (Homo sapiens, UniProt P78545 1-371); details: protein: recombinant; tags: N-terminal GST; dsDNA, one strand shown
T11 sequence: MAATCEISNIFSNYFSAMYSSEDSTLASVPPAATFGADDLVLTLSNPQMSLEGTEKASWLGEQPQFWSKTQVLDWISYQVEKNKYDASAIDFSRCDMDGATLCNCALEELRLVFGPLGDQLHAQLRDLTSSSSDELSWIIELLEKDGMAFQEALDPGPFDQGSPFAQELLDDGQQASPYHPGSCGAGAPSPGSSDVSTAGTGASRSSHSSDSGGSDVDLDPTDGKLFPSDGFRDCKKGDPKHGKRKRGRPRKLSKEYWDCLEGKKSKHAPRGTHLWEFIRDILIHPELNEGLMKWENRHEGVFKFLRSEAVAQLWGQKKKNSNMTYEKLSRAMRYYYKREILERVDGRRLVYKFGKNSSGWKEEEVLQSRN
Outline: as §1

CRX = CRX (Homo sapiens, UniProt O43186 1-299); details: protein: recombinant; tags: N-terminal GST; dsDNA, one strand shown
Outline: as §1

ETV1 = ETV1 (Homo sapiens, UniProt P50549 1-477); details: protein: recombinant; tags: N-terminal GST; dsDNA, one strand shown
Outline: as §1

ELF4, sequence (Q99607 whole entry): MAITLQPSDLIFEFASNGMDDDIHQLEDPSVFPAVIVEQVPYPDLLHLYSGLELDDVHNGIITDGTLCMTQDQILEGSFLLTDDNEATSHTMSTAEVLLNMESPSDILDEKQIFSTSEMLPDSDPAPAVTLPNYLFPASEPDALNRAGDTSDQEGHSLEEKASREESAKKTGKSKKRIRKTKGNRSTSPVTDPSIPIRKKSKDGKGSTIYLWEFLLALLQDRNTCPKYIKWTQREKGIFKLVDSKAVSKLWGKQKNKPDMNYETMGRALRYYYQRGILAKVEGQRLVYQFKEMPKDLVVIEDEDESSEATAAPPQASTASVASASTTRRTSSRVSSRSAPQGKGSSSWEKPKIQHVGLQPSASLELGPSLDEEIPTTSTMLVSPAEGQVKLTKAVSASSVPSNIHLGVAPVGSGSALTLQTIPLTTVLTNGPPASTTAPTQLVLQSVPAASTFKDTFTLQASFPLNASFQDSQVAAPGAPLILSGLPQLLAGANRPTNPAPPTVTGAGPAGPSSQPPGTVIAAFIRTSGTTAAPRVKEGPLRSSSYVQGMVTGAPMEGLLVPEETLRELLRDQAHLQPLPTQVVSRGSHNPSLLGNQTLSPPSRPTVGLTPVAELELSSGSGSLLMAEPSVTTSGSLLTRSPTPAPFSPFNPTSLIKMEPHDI
CRX, sequence (O43186 whole entry): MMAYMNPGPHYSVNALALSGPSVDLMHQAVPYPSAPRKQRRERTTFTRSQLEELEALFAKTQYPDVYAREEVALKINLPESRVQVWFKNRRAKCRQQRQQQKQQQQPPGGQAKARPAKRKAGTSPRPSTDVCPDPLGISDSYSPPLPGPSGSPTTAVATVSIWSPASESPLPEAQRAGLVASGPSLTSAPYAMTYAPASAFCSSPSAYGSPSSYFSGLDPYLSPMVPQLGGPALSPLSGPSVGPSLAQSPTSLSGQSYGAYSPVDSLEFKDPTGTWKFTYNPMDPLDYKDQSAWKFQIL
SPIB, sequence (Q01892 whole entry): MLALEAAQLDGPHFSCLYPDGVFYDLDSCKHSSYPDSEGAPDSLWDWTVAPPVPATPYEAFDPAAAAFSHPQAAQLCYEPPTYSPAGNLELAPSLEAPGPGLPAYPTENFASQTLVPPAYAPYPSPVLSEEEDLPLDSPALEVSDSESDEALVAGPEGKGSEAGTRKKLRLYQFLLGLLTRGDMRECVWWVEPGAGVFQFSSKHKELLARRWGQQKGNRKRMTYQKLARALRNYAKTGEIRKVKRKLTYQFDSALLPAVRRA
ETV5, sequence (P41161 whole entry): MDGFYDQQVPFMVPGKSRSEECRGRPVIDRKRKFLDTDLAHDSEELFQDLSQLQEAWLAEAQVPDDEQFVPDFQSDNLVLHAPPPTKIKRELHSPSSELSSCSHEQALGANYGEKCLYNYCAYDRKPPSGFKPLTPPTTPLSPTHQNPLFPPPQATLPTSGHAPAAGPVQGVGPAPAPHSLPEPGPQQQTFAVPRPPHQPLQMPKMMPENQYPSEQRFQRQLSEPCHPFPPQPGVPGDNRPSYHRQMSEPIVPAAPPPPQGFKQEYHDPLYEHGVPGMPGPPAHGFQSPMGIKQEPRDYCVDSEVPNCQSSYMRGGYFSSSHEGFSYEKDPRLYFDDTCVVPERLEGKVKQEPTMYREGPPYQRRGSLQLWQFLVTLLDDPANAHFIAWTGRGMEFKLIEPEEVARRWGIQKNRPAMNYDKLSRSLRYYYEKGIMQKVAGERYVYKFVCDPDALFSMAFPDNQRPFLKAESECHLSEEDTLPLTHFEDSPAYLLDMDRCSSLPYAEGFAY
ELF1, sequence (P32519 whole entry): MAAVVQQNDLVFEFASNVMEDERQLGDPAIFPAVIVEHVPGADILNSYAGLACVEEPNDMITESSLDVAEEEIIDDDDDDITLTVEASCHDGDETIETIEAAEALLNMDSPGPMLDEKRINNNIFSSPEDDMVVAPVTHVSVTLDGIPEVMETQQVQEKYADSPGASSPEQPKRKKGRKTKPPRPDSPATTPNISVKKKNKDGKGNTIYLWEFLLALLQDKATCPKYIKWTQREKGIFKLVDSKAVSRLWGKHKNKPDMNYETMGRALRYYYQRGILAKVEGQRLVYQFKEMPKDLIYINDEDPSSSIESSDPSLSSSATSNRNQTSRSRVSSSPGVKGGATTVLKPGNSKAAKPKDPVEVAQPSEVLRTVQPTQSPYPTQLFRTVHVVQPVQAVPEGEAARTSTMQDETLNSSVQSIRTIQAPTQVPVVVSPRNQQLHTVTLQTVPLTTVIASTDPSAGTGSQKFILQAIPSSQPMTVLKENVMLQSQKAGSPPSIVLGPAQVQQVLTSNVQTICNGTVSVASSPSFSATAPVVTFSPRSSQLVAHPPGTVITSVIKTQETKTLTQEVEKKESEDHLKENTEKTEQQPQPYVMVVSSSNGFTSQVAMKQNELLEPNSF
HSF1, sequence (Q00613 whole entry): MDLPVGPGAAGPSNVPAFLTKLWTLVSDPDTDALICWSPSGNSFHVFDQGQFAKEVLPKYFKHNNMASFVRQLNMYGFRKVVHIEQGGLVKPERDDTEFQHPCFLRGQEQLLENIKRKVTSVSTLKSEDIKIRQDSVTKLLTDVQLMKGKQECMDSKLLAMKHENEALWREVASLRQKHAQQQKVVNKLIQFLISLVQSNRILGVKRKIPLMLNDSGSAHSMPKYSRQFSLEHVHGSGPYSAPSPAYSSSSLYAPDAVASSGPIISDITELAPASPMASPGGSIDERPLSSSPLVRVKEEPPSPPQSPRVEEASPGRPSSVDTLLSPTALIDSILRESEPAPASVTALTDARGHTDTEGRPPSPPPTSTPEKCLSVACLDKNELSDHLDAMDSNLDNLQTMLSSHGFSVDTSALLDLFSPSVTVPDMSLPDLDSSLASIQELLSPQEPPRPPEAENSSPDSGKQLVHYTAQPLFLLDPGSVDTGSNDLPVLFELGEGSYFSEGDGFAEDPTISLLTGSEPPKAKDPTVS
ETV1, sequence (P50549 whole entry): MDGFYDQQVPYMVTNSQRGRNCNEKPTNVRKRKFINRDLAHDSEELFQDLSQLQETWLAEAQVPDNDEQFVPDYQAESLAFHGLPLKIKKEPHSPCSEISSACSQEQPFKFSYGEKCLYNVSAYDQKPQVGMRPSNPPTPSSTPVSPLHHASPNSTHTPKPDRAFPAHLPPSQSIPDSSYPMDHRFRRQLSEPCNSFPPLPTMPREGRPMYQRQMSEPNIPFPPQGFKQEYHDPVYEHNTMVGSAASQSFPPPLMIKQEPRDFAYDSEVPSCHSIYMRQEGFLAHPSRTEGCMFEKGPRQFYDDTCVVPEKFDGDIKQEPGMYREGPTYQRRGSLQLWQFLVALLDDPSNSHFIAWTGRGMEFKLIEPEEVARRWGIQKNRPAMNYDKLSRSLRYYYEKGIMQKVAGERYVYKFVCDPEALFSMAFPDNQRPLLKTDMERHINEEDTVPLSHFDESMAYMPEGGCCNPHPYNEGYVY

CCCGCA
binding signal (FLI1): 1.23 fold enrichment (6-mer frequency, TF over GST control) | binding signal (ELK1): 1.2 fold enrichment (6-mer frequency, TF over GST control) | binding signal (GABPA): 1.25 fold enrichment (6-mer frequency, TF over GST control) | binding signal (ERG): 1.15 fold enrichment (6-mer frequency, TF over GST control) | binding signal (ELF1): 1.29 fold enrichment (6-mer frequency, TF over GST control) | binding signal (EHF): 1.29 fold enrichment (6-mer frequency, TF over GST control) | binding signal (SPI1): 1.22 fold enrichment (6-mer frequency, TF over GST control) | binding signal (SPIB): 1.29 fold enrichment (6-mer frequency, TF over GST control) | binding signal (ELK3): 1.25 fold enrichment (6-mer frequency, TF over GST control) | binding signal (FEV): 1.26 fold enrichment (6-mer frequency, TF over GST control) | binding signal (ETV5): 1.27 fold enrichment (6-mer frequency, TF over GST control) | binding signal (HSF1): 1.22 fold enrichment (6-mer frequency, TF over GST control) | binding signal (SPIC): 1.27 fold enrichment (6-mer frequency, TF over GST control) | binding signal (ELF4): 1.34 fold enrichment (6-mer frequency, TF over GST control) | binding signal (ELK4): 1.35 fold enrichment (6-mer frequency, TF over GST control) | binding signal (ETV2): 1.28 fold enrichment (6-mer frequency, TF over GST control) | binding signal (ELF3): 1.36 fold enrichment (6-mer frequency, TF over GST control) | binding signal (CRX): 1.1 fold enrichment (6-mer frequency, TF over GST control) | binding signal (ETV1): 1.23 fold enrichment (6-mer frequency, TF over GST control)
